Experimental data as given in PubChem BioAssay AID1469 (National Center for Advancing Translational Sciences (NCATS), 2008).
About 180 (0.064%) of roughly 280,000 compounds were called active. Calls come from the whole dose curve; as a rule, active = well fitted inhibition curve with a large enough effect; inconclusive = small, poorly fitted or top-dose-only effect, or effect the other way; inactive = flat fitted curve, though single readings scatter. Shown is part of a subset that was picked to be rich in actives.

target: Thyroid hormone receptor beta (Homo sapiens) (UniProt P10828); assay: qHTS for Inhibitors of the Interaction of Thyroid Hormone Receptor and Steroid Receptor Coregulator 2; details: TRbeta-SRC2 peptide binding, fluorescence polarization, receptor liganded with 1 µM T3; series mostly up to 106 µM; note: nearly all actives have a fitted effect of over 50% in size
Sequence (P10828 whole entry, looked up, the tested form may be a part): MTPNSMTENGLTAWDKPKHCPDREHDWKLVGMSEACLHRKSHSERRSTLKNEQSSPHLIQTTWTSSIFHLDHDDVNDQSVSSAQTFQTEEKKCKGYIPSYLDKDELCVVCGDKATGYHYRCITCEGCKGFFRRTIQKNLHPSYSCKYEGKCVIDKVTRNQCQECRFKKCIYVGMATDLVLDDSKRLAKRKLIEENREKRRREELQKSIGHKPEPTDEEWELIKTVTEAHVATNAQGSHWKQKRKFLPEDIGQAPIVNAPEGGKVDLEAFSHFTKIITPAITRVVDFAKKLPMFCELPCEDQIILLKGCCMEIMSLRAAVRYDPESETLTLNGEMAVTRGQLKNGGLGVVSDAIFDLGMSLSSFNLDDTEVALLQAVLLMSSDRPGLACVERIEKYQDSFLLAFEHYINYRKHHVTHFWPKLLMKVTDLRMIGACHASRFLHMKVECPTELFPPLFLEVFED
In short: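 Assay buffer: 20 mM Tris-HCl, 100 mM NaCl, 10% glycerol, 1 mM EDTA, 0.01% NP-40, 1 mM DTT, 1 uM T3, 5% DMSO; TRb LBD 0.6 uM, Texas Red SRC2 20 nM; FP after 5 hr.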

Potency, inactive:
Cc1ccc(OCCSc2nc(-c3cccs3)nc3cc(=O)[nH]n23)cc1Cl
CCc1ccc(C(=O)CC2(O)C(=O)N(CCc3ccccc3)c3ccc(Br)cc32)cc1 (centres undefined)
O=c1cc(CSc2ncn[nH]2)[nH]c2ccc(F)cc12
CCCn1c2ccccc2c2cnn(CC(=O)NCC3CCN(Cc4ccc(C)cc4)CC3)c(=O)c21
CCN(CC)c1ccc(NC(=O)CN2CCN(CC(=O)Nc3ccc(Cl)cc3)CC2)cc1
Cc1cc(C)cc(NC(=O)c2cnc3sc(N4CCCC4)nn3c2=O)c1
CCOc1ccc(S(=O)(=O)Nc2ccc3oc4c(c3c2)CC(C)CC4)cc1 (centres undefined)
COc1ccc(N2CCN(S(=O)(=O)CCNC(=O)C(c3ccccc3)c3ccccc3)CC2)cc1
O=C(NCc1ccc(F)cc1)c1ccc2nc(N3CCCCC3)sc2c1
CCOC(=O)C1CCCN(C(=O)Cn2ncc3c(C)n(Cc4ccc(F)cc4)c(C)c3c2=O)C1 (centres undefined)
OCCC(F)(F)C(F)(F)C(F)(F)C(F)(F)C(F)(F)C(F)(F)C(F)(F)C(F)(F)F
CC(C)c1ccc(S(=O)(=O)Nc2ccc(O)c(Sc3nc4ccccc4s3)c2)cc1
CCCC/C=C/CCCCO
Cc1ccc(-c2nc(SCc3ccc(Br)cc3)n3[nH]c(=O)cc3n2)cc1
CN(CC(=O)Nc1ccccc1F)S(=O)(=O)c1ccc2c(c1)c(=O)n(C)c(=O)n2C
COc1ccc(N2CCN(c3cc(C)nc4nncn34)CC2)cc1
CCN(CC)CCNc1ncnc2c1cnn2-c1cc(Cl)ccc1C
CC(C)c1ccc(OCC(=O)N(Cc2ccc(N(C)C)cc2)C2CCS(=O)(=O)C2)cc1 (centres undefined)
CC1Cc2cc(S(=O)(=O)CCC(=O)NCc3ccc(Cl)cc3)ccc2N1C(=O)C1CC1 (centres undefined)
Cn1c(=O)c2c(-c3ccccc3Br)n(Cc3ccccc3)cc2n(C)c1=O
O=C(Nc1nc2c(s1)CCCC2)c1ccccc1F
Cc1cc(C)cc(Nc2ncnc3onc(-c4ccc(F)cc4)c23)c1
Oc1ccc(-c2nc3ccc(Cl)cn3c2Nc2ccc3c(c2)OCO3)cc1
CCOC(=O)c1c(C)oc2nc(C)nc(N3CCN(c4ccc(OC)cc4)CC3)c12
CCN(CCCNC(=O)c1ccc(Sc2ccc(C)cc2)c(NC(C)=O)c1)c1cccc(C)c1
CSc1ccc(CCNC(=O)c2cc(C)nc3c2c(C)nn3-c2cccc(F)c2)cc1
CC(C)c1ccc(NC(=O)c2ccc(Cn3nc(N4CCN(c5ccccc5)CC4)ccc3=O)o2)cc1
CC(=O)c1ccc(NC(=O)CSc2nc(-c3ccccc3F)nc3c2c(=O)n(C)c(=O)n3C)cc1
CCOC(=O)c1ccc(NC(=O)c2c(NCc3cccs3)sc3c2CCCC3)cc1
COc1ccccc1-c1noc(CSc2nnc(-c3ccccc3)n2-c2ccc(C)c(C)c2)n1
CCN(CC)c1ccc(NC(=O)CN2C(=O)c3cccnc3Oc3ccc(Cl)cc32)c(C)c1
CC(C)CCCCCOC(=O)CS
Cc1ccc(CNC(=O)c2c(O)nc3c(C)cccn3c2=O)cc1
CCOc1cccc2c1N[C@@H](c1ccc(C(=O)O)cc1)[C@H]1CC=C[C@@H]21
Cc1ccc(NC2=C(c3ccc(C(F)(F)F)cc3)C(=O)c3ccccc32)cc1F
Cc1ccc(C2c3[nH]c4ccccc4c3CCN2C(=O)c2cccc(C)c2)cc1 (centres undefined)
CCN(CC)c1ccc(NS(=O)(=O)c2cc(-c3cc(C)no3)ccc2C)c(C)c1
Cc1ccc2onc(CC(=O)N3CCN(c4ccc(Cl)cc4)CC3)c2c1
Clc1ccc(CSc2nncn3c2cc2occc23)cc1
CCOc1cc(C2C(C(=O)OC)=C(C)NC3=C2C(=O)c2ccccc23)ccc1O (centres undefined)
CCc1cccc(NC(=O)CN(C)S(=O)(=O)c2ccc3[nH]c4c(c3c2)CCCC4)c1
COc1cccc(CNC(=O)CCC(=O)N2CC3CCCN3c3ccccc32)c1 (centres undefined)
Cc1cc(C)c(NC(=O)CN2C(=O)c3cccnc3Oc3ccc(Cl)cc32)c(C)c1
COc1ccc(CCNC(=O)c2ccc(CSCc3ccc(C)cc3)o2)cc1OC
